Source: publication PMC7862700, “An all-to-all approach to the identification of sequence-specific readers for epigenetic DNA modifications on cytosine”

Tests used:
Experiment in all cases: DAPPL (digital affinity profiling via proximity ligation, sequencing); 10 mM Tris-HCl pH 7.5, 50 mM NaCl, 1 mM DTT, 4% glycerol, room temperature, 30 min; GST-TFs on glutathione beads, 16-mer random dsDNA library, 0.1% formaldehyde crosslink after washing; high values mean tight binding
FEV = biological target: T1, FEV (Homo sapiens, UniProt Q99581 1-238); conditions: protein: recombinant; tags: N-terminal GST; dsDNA, one strand shown
T1 sequence: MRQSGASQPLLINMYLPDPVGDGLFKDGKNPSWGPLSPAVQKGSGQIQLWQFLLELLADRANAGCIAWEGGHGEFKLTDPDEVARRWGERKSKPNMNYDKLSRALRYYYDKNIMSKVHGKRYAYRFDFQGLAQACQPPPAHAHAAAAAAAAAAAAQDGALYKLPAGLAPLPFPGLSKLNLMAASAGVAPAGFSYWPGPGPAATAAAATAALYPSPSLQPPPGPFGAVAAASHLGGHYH
How it was run: (§1)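 Yeast served to express human transcription factors as GST fusions, which were then captured on glutathione beads and labelled with DNA barcodes. Pooled with a tag-only sample, they were incubated with 200 nmole of a 16-mer random double-stranded DNA library for 30 min at room temperature in Tris/NaCl/DTT/glycerol buffer, washed, crosslinked with 0.1% formaldehyde, ligated by proximity, amplified by PCR and sequenced. Dividing each hexamer's read frequency for a factor by its frequency for the tag-only sample gives the binding signal.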

ETV5 = ETV5 (Homo sapiens, UniProt P41161 1-510); conditions: protein: recombinant; tags: N-terminal GST; dsDNA, one strand shown
How it was run: as §1

HSF1 = HSF1 (Homo sapiens, UniProt Q00613 1-529); conditions: protein: recombinant; tags: N-terminal GST; chain copies: 3; dsDNA, one strand shown
How it was run: as §1

SPIC = biological target: T2, SPIC (Homo sapiens, UniProt Q8N5J4 1-248); conditions: protein: recombinant; tags: N-terminal GST; dsDNA, one strand shown
T2 sequence: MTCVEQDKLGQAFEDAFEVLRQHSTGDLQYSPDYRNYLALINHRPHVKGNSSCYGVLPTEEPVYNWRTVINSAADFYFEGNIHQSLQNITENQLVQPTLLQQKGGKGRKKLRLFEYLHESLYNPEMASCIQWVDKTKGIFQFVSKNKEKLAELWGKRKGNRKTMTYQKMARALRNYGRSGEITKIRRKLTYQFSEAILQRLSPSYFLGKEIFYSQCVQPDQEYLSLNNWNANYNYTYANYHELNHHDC
How it was run: as §1

ELF4 = ELF4 (Homo sapiens, UniProt Q99607 1-663); conditions: protein: recombinant; tags: N-terminal GST; dsDNA, one strand shown
How it was run: as §1

ELK4 = biological target: T3, ELK4 (Homo sapiens, UniProt P28324-2 1-405); conditions: protein: recombinant; tags: N-terminal GST; dsDNA, one strand shown
T3 sequence: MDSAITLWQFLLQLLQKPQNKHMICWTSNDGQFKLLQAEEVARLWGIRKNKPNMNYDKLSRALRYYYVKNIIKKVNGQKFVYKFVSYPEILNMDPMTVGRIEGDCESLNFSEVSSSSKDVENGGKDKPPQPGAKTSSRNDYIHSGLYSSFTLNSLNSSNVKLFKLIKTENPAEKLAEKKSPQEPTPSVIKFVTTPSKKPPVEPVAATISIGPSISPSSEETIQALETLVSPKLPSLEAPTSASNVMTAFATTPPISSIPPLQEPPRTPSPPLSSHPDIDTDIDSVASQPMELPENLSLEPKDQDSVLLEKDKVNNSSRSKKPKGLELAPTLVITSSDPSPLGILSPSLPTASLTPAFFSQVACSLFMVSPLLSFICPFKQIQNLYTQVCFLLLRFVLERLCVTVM
How it was run: as §1

ETV2 = biological target: T4, ETV2 (Homo sapiens, UniProt O00321 1-342); conditions: protein: recombinant; tags: N-terminal GST; dsDNA, one strand shown
T4 sequence: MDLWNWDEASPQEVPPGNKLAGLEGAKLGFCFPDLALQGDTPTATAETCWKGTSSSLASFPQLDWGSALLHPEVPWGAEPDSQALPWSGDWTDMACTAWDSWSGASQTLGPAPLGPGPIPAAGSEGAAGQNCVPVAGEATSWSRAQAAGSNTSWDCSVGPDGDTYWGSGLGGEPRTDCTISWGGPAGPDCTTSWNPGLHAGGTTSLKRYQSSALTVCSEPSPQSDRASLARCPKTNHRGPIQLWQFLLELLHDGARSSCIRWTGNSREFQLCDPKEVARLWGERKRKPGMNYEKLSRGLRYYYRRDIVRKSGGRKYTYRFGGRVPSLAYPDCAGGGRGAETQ
How it was run: as §1

ELF3 = biological target: T5, ELF3 (Homo sapiens, UniProt P78545 1-371); conditions: protein: recombinant; tags: N-terminal GST; dsDNA, one strand shown
T5 sequence: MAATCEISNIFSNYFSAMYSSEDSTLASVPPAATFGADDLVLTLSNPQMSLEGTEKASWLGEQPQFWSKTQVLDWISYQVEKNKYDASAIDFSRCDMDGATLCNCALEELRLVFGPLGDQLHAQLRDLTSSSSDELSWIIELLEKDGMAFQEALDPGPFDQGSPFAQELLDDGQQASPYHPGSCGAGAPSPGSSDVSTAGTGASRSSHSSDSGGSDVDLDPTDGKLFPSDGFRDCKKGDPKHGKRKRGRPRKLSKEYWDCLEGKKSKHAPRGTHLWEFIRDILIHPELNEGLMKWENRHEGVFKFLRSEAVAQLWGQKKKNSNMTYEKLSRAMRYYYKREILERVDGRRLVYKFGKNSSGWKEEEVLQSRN
How it was run: as §1

CRX = CRX (Homo sapiens, UniProt O43186 1-299); conditions: protein: recombinant; tags: N-terminal GST; dsDNA, one strand shown
How it was run: as §1

CRX, sequence (O43186 whole entry): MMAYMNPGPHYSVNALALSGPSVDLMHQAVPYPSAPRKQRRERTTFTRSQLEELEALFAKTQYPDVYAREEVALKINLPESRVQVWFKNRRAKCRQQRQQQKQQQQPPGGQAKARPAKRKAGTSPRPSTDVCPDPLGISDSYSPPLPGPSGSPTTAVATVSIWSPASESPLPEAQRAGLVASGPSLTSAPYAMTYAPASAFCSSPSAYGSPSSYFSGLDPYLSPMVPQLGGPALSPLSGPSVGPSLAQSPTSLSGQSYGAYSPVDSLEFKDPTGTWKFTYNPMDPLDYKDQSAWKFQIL
HSF1, sequence (Q00613 whole entry): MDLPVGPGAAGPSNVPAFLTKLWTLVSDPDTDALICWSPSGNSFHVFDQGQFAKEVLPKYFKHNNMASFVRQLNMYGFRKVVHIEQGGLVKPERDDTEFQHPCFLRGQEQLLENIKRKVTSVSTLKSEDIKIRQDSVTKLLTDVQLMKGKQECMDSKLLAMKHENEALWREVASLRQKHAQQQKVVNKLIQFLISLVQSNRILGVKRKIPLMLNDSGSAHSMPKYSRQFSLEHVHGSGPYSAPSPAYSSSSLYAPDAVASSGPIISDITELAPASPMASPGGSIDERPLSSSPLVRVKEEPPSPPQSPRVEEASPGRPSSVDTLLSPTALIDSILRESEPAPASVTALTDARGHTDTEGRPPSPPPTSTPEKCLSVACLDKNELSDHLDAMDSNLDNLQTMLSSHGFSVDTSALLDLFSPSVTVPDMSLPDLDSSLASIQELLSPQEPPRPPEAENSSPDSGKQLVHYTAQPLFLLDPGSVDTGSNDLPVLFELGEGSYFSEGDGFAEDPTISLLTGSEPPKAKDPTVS
ELF4, sequence (Q99607 whole entry): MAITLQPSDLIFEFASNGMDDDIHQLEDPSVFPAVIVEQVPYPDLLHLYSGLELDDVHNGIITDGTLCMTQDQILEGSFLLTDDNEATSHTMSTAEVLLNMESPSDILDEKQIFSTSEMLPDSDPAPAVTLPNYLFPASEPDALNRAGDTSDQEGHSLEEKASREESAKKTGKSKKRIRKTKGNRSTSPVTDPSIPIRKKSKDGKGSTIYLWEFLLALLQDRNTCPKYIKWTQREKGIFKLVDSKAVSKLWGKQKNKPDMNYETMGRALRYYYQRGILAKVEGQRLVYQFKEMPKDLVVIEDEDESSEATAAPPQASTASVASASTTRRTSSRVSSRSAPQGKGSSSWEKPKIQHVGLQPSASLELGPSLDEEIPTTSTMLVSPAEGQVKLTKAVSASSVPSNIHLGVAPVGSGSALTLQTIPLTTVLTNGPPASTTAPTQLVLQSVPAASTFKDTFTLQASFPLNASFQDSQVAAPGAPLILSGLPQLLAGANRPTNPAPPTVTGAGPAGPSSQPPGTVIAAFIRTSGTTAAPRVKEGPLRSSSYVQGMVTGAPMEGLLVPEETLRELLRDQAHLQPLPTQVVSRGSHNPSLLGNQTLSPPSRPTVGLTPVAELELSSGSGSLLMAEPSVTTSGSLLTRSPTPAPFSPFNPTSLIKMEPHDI
ETV5, sequence (P41161 whole entry): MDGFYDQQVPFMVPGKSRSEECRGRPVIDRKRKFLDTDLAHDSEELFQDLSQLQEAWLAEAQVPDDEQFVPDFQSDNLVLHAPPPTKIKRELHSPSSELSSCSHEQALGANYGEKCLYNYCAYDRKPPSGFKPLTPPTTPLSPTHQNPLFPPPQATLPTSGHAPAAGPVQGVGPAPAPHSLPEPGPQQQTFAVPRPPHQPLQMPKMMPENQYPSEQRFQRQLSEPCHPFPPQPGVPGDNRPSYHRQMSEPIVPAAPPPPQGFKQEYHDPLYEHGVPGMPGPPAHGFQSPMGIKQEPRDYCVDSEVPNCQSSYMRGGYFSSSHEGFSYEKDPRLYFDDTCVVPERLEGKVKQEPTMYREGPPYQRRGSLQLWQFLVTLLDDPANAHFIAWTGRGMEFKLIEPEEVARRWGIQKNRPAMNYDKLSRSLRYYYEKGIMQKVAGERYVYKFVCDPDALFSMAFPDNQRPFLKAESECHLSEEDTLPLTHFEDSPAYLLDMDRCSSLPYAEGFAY

CTGTCT
binding signal (FEV): 1.42 fold enrichment (6-mer frequency, TF over GST control)
binding signal (ETV5): 1.4 fold enrichment (6-mer frequency, TF over GST control)
binding signal (HSF1): 1.22 fold enrichment (6-mer frequency, TF over GST control)
binding signal (SPIC): 1.56 fold enrichment (6-mer frequency, TF over GST control)
binding signal (ELF4): 1.38 fold enrichment (6-mer frequency, TF over GST control)
binding signal (ELK4): 1.46 fold enrichment (6-mer frequency, TF over GST control)
binding signal (ETV2): 1.26 fold enrichment (6-mer frequency, TF over GST control)
binding signal (ELF3): 1.47 fold enrichment (6-mer frequency, TF over GST control)
binding signal (CRX): 1.09 fold enrichment (6-mer frequency, TF over GST control)
